Structures are written as SMILES. About 79,000 compounds went through this panel and 15% of them were active in at least one assay; those are over-represented in the sample as a whole. Unmarked numbers belong to inactive results. Active and inactive are the calls of the source. Rule as the data show it: active = growth inhibition above about 70%; inactive = the rest.

A short description of the experiment: NCI Yeast Anticancer Drug Screen. Data for the mgt1 strain (AID 153). The conditions noted are these: S. cerevisiae mgt1 mutant growth inhibition; at 1.2 µM; hits give high values. In outline: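 Measured: inhibition of mgt1 yeast growth by compound, normalized to vehicle-treated cultures.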
For `CCCc1cc(C(=O)OCC)cc(CCC)c1O`, the growth inhibition is -3%.
For the molecule `CC(C)[N+]([O-])(CCCNc1c2ccccc2nc2cccc([N+](=O)[O-])c12)C(C)C`, the growth inhibition was 0%.
As for `COc1cc2c3c(cccc3c1)C(=O)N(CCN(C)C)C2=O`, the growth inhibition is -24%.
For `NC(=O)NN=C(CS)CS`, the growth inhibition was -1%.
Then `Cc1ccc(NC(=O)/C(Cl)=C(\Cl)C(=O)O)cc1C`, with 4%.
Next, `CCN(CC)CC[n+]1ccc2c(C)c3[nH]c4ccc(O)cc4c3c(C)c2c1`: 0%; `CC(CC(C)(C)[N+](C)(C)C)[N+](C)(C)C` (stereo not given): -1%.
As to `COc1ccc(OC)c2cc3ccccc3cc12`, the growth inhibition was 25%.
Then `Nc1ncncc1C(C1=C(O)COC1=O)C1=C(O)COC1=O`, with -2%; and `CSC1=NNC(SC)=NN1`, with 12%; and `Cc1c(Cl)ccc2c1S(=O)(=O)c1cccc(Cl)c1-2`, with -2%.
Then `[O-][n+]1c2ccc(O)cc2nc2ccc(Cl)cc21`, with 8%.
Next, `COc1ccc2ccc3ccccc3c2c1C=O`: -7%; `Nc1ccc2c(c1)C(=O)c1cccc(N)c1C2=O`: -1%; `O=C(c1ccc(Cl)cc1Cl)C(Cl)Cl`: -21%.
Consider `COc1cc(C(=O)/C=C/c2ccccc2O)ccc1O`, for which the growth inhibition was 9%.
Then `O=Cc1cccc2ccc3ccccc3c12`, with -2%.
Then `O=C(Nc1ccc(Cl)cc1)OCC#CCCl`, with 89% (active); and `Cn1ccnc1Oc1ccc(Cl)cc1`, with -4%; and `c1ccc2c(c1)C(=NCCCN1CCCCCC1)c1cccn1-2`, with -4%.
